Hits are enriched below; roughly 2.9% of the tested compounds scored in any of these assays.
Shn3 3UTR inh: reduction of Shn3 3'UTR firefly luciferase signal, primary screen, Schnurri-3 inhibitor project, cell-based, Clone20 osteoblasts, set 2 | Clone20 osteoblast Shn3 3'UTR firefly luciferase, 24 h | 360,000 tested, 0.52% active | inhibition, % at 12.5 µM | AID 588674, 2011;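 active = mean inhibition of at least 75% with every replicate also reaching 75%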;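 also: 0% = median of neutral control wells and 100% = pilot-screen positive control compound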
HIF-2a inh: HIF-2a reporter inhibitors, primary screen, luminescence, 786-0 RCC cells | inhibition, % at 18.8 µM | AID 624352, 2012 | 786-0 RCC cells HIF-2a reporter, luciferase luminescence, overnight | 360,000 tested, 0.72% active;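 active = inhibition of the luminescence signal of 40% or more relative to plate controls, in a single-dose primary screen at 18.75 µM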
Peg3 promoter: Peg3 promoter-driven luciferase inhibitors, primary screen, cell-based, HeLa, luciferase luminescence; 360,000 tested, 1.7% active; inhibition, % at 20 µM; HeLa PEG-Prom luciferase reporter, overnight; AID 588405, 2011;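 active = inhibition of at least 50% at 20 µM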
CF NFkB block: inhibitors of PAF-induced NF-kB signaling, primary screen, cell-based, GFP fluorescence, uHTS. KKLEB NF-kB-GFP reporter, GFP fluorescence overnight. inhibition, % at 5 µM. 360,000 tested, 0.86% active. AID 588850, 2011;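 active = at least 50% inhibition at 5 µM, scaled per plate between neutral and stimulator controls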;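 also: PAF is a Pseudomonas aeruginosa culture filtrate used as stimulus; plate controls were PAF-stimulated DMSO wells for no effect and unstimulated DMSO wells for full effect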
KKLEB tox: cytotoxicity in KKLEB CF airway cells, primary screen, cytotoxicity control for CF NF-kB inhibitor project, cell-based, uHTS, fluorescence assay plates; KKLEB CF airway cells viability, ATPlite luminescence, overnight; hits give low values; cells stimulated with P. aeruginosa culture filtrate; 360,000 tested, 0.36% active; AID 602141, 2011; activity change (cytotoxicity), % at 5 µM;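 active = corrected activity change at or below -50% at 5 µM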
LMP1 NFkB inh: EBV LMP1-driven NF-kappaB luciferase reporter inhibitors, primary screen, cell-based, luminescence, single point; 350,000 tested, 0.69% active; inhibition, % at 12.5 µM; AID 504558, 2011; LMP1-induced NF-kappaB luciferase reporter cells; in the data active = inhibition above about 41%;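 also: 0% = neutral control wells and 100% = reference inhibitor control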
* marks the source's active call; other numbers are inactive results; · = no result shown; ! = not confirmed by another sample.

SMILES	Shn3 3UTR inh	HIF-2a inh	Peg3 promoter	CF NFkB block	KKLEB tox	LMP1 NFkB inh
COc1ccc(C2SCCN2C(=O)c2ccc([N+](=O)[O-])cc2)cc1 (centres undefined)	2	3	21	-14	15	42*
COc1ccccc1C(=O)NNC(=O)c1ccc(NC(=O)C(C)C)cc1	4	11	-4	-1	1	-1
Cc1nc([N+](=O)[O-])c(Sc2nc3ccccc3[nH]2)n1Cc1ccccc1	25	22	-4	42	-10	4
Cc1cc(NC(=O)c2ccc3c(c2)OCCO3)ccc1NC(=O)c1ccco1	-56	-175	-197	16	-5	0
CCc1ccccc1-n1ncc(C(=O)Nc2ccc(OC)cc2)c1C	-40	-264	-271	-9	0	79*
CC1CCN(C(=O)Cn2c3ccccc3c3nc4n(c(=O)c32)CCCS4)CC1	-11	11	4	0	3	-15
Clc1ccc(OCCN2CCCCC2)cc1Cl	16	2	-3	11	1	3
O=C(CCN1C(=O)NC2(CCCC2)C1=O)Nc1ccc(-c2nc3ccccc3s2)cc1	22	-113	101*	-5	-20	-2
COCCN1C(=O)CN(S(C)(=O)=O)CC1(C)C(=O)NC(C)C (centres undefined)	·	5	·	·	·	·
COc1cc([C@@H]2C[C@H]3CN(c4ccccc4)C(=O)[C@]34CCCN24)cc(OC)c1OC	8	6	87*	1	8	33
COc1cc([C@@H]2c3cc4c(cc3[C@H](O)[C@H]3COC(=O)[C@H]23)OCO4)cc(OC)c1OC	10	29	-33	51*	-28	-4
O=C(Nc1ccccc1N1CCN(C(=O)c2ccc(Cl)cc2)CC1)c1ccc([N+](=O)[O-])o1	-45	9	27	4	-15	-8
CC(=O)Nc1ccc(NC(=O)C(C)OC(=O)CN2C(=O)C3CCCCC3C2=O)cc1 (centres undefined)	-10	4	1	-19	-3	-1
O=C(Nc1nnc(-c2ccccc2)o1)NC1CCCCC1	-35	-122	-87	26	-8	68*
Clc1ccc2c(NCc3ccccc3)ccnc2c1	90*	-5	-1	5	-2	32
Clc1ccc(OCCN2CCOCC2)cc1Cl	-12	-52	-34	3	1	-3
Nc1ncnc2nn(C3OC(CO)C(O)C3O)nc12 (centres undefined)	-1	7	10	14	-8	-3
C=CCOc1ccc(C[C@H](N)C(=O)NC[C@H]2O[C@@H](n3cnc4c(N)ncnc43)[C@H](O)[C@@H]2O)cc1	-12	-1	-9	-6	7	-1
CCCCCCCCCCCCCCCC[n+]1cccc(C(=O)N(CC)CC)c1	76	46*	105*	91*!	-93*!	4
CC(=O)NC(c1ccco1)c1ccc2cccnc2c1O (centres undefined)	74	5	13	-7	4	25
CC(C)(C)C(=O)NC(c1ccccc1)c1c(O)ccc2ccccc12 (centres undefined)	26	13	32	-4	6	-14
COc1ccc(OCCNC(=O)c2ccc3nc(C)c(N(C)C(=O)CCc4ccccc4)n3c2)cc1	-5	0	-3	15	-8	·
CCCC(=O)NC(c1ccc(OC)c(OC)c1)c1cc(Cl)c2cccnc2c1O (centres undefined)	88*	6	48	-2	-5	32
CCN(C[C@H]1N[C@@](CC)(C(=O)OC)[C@H]2C(=O)N(Cc3ccccc3)C(=O)[C@@H]12)C(=O)c1ccc(C(C)(C)C)cc1	18	-20	62*	85*	-58*	-1
Cc1ccc(S(=O)(=O)n2cccc2/C=C/[N+](=O)[O-])cc1	94*	30	8	-14	19	36
SMILES	Shn3 3UTR inh	HIF-2a inh	Peg3 promoter	CF NFkB block	KKLEB tox	LMP1 NFkB inh
C[C@@H]1O[C@@H](O[C@H]2[C@H](Oc3cc(O)c4c(c3)OC(c3ccc(O)cc3)CC4=O)O[C@H](CO)[C@@H](O)[C@@H]2O)[C@H](O)[C@H](O)[C@H]1O (some centres undefined)	-2	1	-2	-6	-54*	4
O=[N+]([O-])c1ccc(N2CCN(C(=S)Nc3ccc(F)cc3F)CC2)cc1	28	2	25	-18	2	9
CCOc1ccc(-n2c(SCC(=O)Nc3ccc(Br)cc3)nc3n[nH]c(C)c3c2=N)cc1	56	11	33	17	-32	-11
Cc1c(CN2CCC(C(=O)Nc3cccc(-c4cccc(Cl)c4)c3)CC2)cnn1C	-24	16	69*	13	-14	-1
CC(=O)N(CN1C(=O)CCC1=O)c1ccc(Cl)c(Cl)c1	19	16	51*	-12	15	1
NC(=S)N=Nc1ccc(NN=C(N)N)cc1	6	-6	18	14	-2	86*
CCCCC(=O)OCC(=O)C1(O)Cc2c(O)c3c(c(O)c2C(OC2CC(NC(=O)C(F)(F)F)C(O)C(C)O2)C1)C(=O)c1c(OC)cccc1C3=O (centres undefined)	75	-13	74*	-197	8	48*
CC(C)(C)C(=O)NCc1ccc(C(=O)CSc2nnc3n2CCCCC3)s1	-11	-2	-9	-4	5	-4
NC(=O)CC(NC(=O)Cc1ccc(Br)cc1)c1ccc(NC2CCCC2)c([N+](=O)[O-])c1 (centres undefined)	16	-23	61*	1	-31	12
CC(C)(C)OC(=O)CNC(=O)c1[nH]cnc1C(=O)Nc1ccc(CNC(=O)OC(C)(C)C)cc1	18	5	66*	43	-14	4
O=C1CN(C(=O)COC(=O)CCSc2ccccc2Cl)c2ccccc2N1	-1	12	12	-1	7	4
Cc1ccc(C(=O)c2oc3ccc(Cl)cc3c2NC(=O)CN2CCN(C)CC2)cc1	-19	-50	107*	13	-12	-12
COC(=O)c1ccc(/C=C2/SC(=S)N(CCCC(=O)Nc3ccc(O)cc3)C2=O)cc1	-15	58*	84*	28	-8	22
Cc1nn(-c2ccc([N+](=O)[O-])cc2)c2c1C(c1cccc(Br)c1)N1C(=N2)C(=O)Nc2ccccc21 (centres undefined)	15	16	43	-25	-8	-75
Cc1ccc(Nc2cc(C)nc(NCc3ccccc3)n2)cc1	82	-7	73*	37	-29	11
Cc1cc2nc(NCCCO)n(CC(=O)c3cc(C(C)(C)C)c(O)c(C(C)(C)C)c3)c2cc1C	25	-8	94*	41	-44	0
COc1ccc(-n2ncc3c(N4CCN(c5cccc(C)c5C)CC4)ncnc32)cc1	16	11	68*	-13	-20	-2
